Only some compounds are listed: those with a hit (about 2.8% of all), similar ones and a draw of the others.
KDM5B inh: KDM5B demethylase inhibition. Q9UGL1. KDM5B demethylase, FDH-coupled NADH fluorescence (FDH is formaldehyde dehydrogenase). Potency, µM (series often up to 57.7 µM), hits mostly inhibitors. 220,000 compounds, 2.6% hits. AID 1347165; active means well fitted inhibition curve with a large enough effect; inconclusive means small, poorly fitted or top-dose-only effect; inactive means no such curve, though single readings can be large or run the other way; further: potency means the concentration at half of the fitted maximal effect; 0% is about no effect; nearly all actives have a fitted effect of over 70% in size
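Coupled FDH/NAD⁺ fluorescence readout. KDM5BΔAP 200 nM final; compound titration, 10 min RT preincubation; substrate mix 12.5 µM H3K4me3, 25 µM 2-OG, 50 µM Fe(II), 100 µM ascorbate, 0.25 mM NAD⁺, 0.25 U/mL FDH; ΔRFU over 30 min.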
IP6K1 inh: IP6K1 kinase inhibition; Q92551; IP6K1 kinase, ADP-Glo luminescence, 2 h; hits give low values; activity change, % (series mostly up to about 58 µM); 140,000 compounds, 0.81% hits; AID 1645851; in the data active means activity change below about -25%; further: on the % scale 0 is the no-effect control and ±100 the full control effect
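ADP-Glo luminescence measures ADP made by human IP6K1 during a 2 h RT reaction with ATP/IP6 (mix at 1.3 mM/130 uM); top library doses 57.5 and 19.1 uM final.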
* = called active by the depositor; i = inactive; ? = inconclusive; / = no result shown; + = active, no number.

SMILES	KDM5B inh	IP6K1 inh
CC(C)CNC(=O)[C@@H]1CCCN1c1nccc(Nc2ccccc2Cl)n1	/	4.4
C=CCNC(=O)c1c[nH]c2cccnc12	126µM*	5.6
CCCn1cc2c3c(cccc31)CN(C(=O)c1cccc(C#N)c1)CC2	?	16.2
CC(NC(=O)c1ccc2c(c1)NC(=O)CS2)c1ccco1 (configuration not stated)	i	/
Cc1nn2c(c1-c1cccnc1N1CCOCC1)N(CC1CCOCC1)CCC2	?	12.9
Fc1ccccc1CN1CCC[C@H]1c1nc(-c2ccnc(N3CCOCC3)c2)no1	?	13.3
CSc1ccc(C(C)NC(=O)Cc2cccc(F)c2)cc1 (configuration not stated)	i	/
COc1ccc(-c2ccc3nnc(CNC(=O)c4cccc(NC(C)=O)c4)n3n2)cc1	28.2µM*	16.4
COc1ccc(C(=O)NCc2nnc3c(-c4nc(C(C)C)no4)cccn23)cc1	?	-1.1
O=C(COc1ccccc1)N[C@H]1[C@H](O)[C@H](O)C[C@@H]1c1ccc(N2CCOCC2)nc1	31.6µM*	2.8
Cc1ccccc1-c1nccc2c(=O)cc(N3CCOCC3)oc12	35.5µM*	-4.7
O=C(NC1CC1)c1cn2cc(-c3ccc(F)cc3)sc2n1	/	-5.1
Nc1c(S(=O)(=O)c2ccccc2)c2nc3ccccc3nc2n1-c1ccc(F)cc1	/	-7.7
COc1ccc(-c2ccc3nnc(CNC(=O)Cc4cccc(OC)c4)n3n2)cc1	25.1µM*	-6.3
C#CCNC(=O)c1nc(-c2cccc(C(F)(F)F)c2)c2ccccn12	i	-7.8
O=C(O)CCC(=O)N1Cc2ccccc2CC2(CCCCN2CCc2ccccc2)C1 (configuration not stated)	+	-12.2
O=C(NC1CCN(c2cc(-c3ccccc3)[nH]n2)CC1)c1ccccc1	i	11.8
CCNC(=O)c1cc(NC(=O)C(C)C)cc2nc(C)ccc12	25.1µM*	30.1
Cc1ccccc1OCc1ccc(-c2nc(C#N)c(N3CCN(c4ccccc4)CC3)o2)o1	?	1.4
Cc1ccccc1Nc1sc(C(=O)c2ccccc2)c(N)c1C(=O)NCc1ccc(Cl)cc1	?	-24.8
Cc1ccc([S+](=O)([O-])N2CCN(Cc3ccccc3-c3ccc(C)c(Cl)c3)CC2)cc1	/	-0.1
Cc1cc(C(=O)NC2CCCN(c3ccnc4ccnn34)C2)ccc1Cl (configuration not stated)	/	17.9
CN(C)C[C@@H]1CN(c2ncccn2)C[C@H]1NS(=O)(=O)c1cc(F)ccc1F	?	2.1
O=C(CCC[C@H]1NC[C@@H]2CC1CN(Cc1ccccc1)C2)N1CCCCC1	i	3.7
CC(C)n1nc(OC(C)(C)C(=O)NC2CCC(O)CC2)c2cc(CN3CCOCC3)ccc21 (configuration not stated)	25.1µM*	7.9
SMILES	KDM5B inh	IP6K1 inh
O=C1CCCC2=C1C(c1ccccc1)CC(=O)N2c1ccccc1F (configuration not stated)	i	/
CC(C)NC(=O)C1(C)CN(Cc2ccccc2)Cc2ccc(N3CCOCC3)nc21 (configuration not stated)	28.2µM*	9.7
COc1ccc(NC(=O)Nc2ccc(C)n(CC(=O)Nc3ccc(C)c(C)c3)c2=O)cc1	17.8µM*	-0.6
Cc1noc(C)c1-c1cc2c(cc(C)n2C)c(NC2CCN(C)CC2)n1	i	-12.4
CC1(C(=O)NCc2cnccn2)CN(Cc2ccccc2)Cc2ccc(Nc3ccccc3)nc21 (configuration not stated)	?	-4.2
CC(C)NC(=O)N1CC[C@H](n2c(=O)n(C)c3cccnc32)C1	/	-9.2
CSc1ccc(-c2nc(CN3CCOC(CCO)C3)c(C)o2)cc1 (configuration not stated)	15.8µM*	8.9
CCOc1ccc(C(=O)NCCn2ccn3nc(-c4ccc(OC)cc4)cc3c2=O)cc1	8.91µM*	0.8
Cn1ccc2c(C(=O)NCc3cccnc3)nc(-c3cccc(N4CCOCC4)c3)cc21	i	-7.7
COc1cccc(C2CNC(=O)c3nc(-c4ccc(C(=O)N(C)C)o4)[nH]c3C2)c1 (configuration not stated)	28.2µM*	11.5
CCCC1CN(Cc2ccc3c(c2)OCO3)C(=O)c2ccc(C)nc2O1 (configuration not stated)	/	15.9
CN(C)c1cccc(C(=O)NC2CCCN(c3cc(-c4ccc(F)cc4)[nH]n3)C2)c1 (configuration not stated)	?	1.9
Cn1cc(CC(=O)N2CCCc3ncc(C(=O)Nc4cccc(F)c4)cc32)c2ccccc21	31.6µM*	5.6
c1coc(CN2CC[C@H](c3nnc(-c4ccncc4)o3)C2)c1	i	9.1
CC1CCCN(c2ccc(C=O)cc2)C1 (configuration not stated)	i	/
CNC(=O)c1cc(C2CC2)nc2c1c(C1CCCN([S+](=O)([O-])c3cccs3)C1)nn2C (configuration not stated)	/	7.4
Cc1nn(CCO)c(C)c1NC(=O)CCc1cc2n(n1)CCCNC2	?	6.2
O=C(NC1CCCCC1)C1CCN(C(=O)c2ccc(-c3cncnc3)cc2)CC1	/	10.1

Screening data as filed in PubChem.
